Reference: ChEMBL document CHEMBL1961873, “Compounds: GSK PKIS; Assays: Nanosyn kinase panel” (2012)

Columns and labels:
[1] = target: Leukocyte tyrosine kinase receptor (Homo sapiens) (UniProt P29376); conditions: at 1 µM;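 note: each value is the mean inhibition of LTK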
[2] = target: Tyrosine-protein kinase Lyn (Homo sapiens) (UniProt P07948); conditions: at 0.1 µM
[3] = target: Tyrosine-protein kinase Lyn (Homo sapiens) (UniProt P07948); conditions: at 1 µM
[4] = target: Tyrosine-protein kinase Lyn (Homo sapiens) (UniProt P07948); conditions: at 0.1 µM; remark: listed apart in the source
[5] = target: Tyrosine-protein kinase Lyn (Homo sapiens) (UniProt P07948); conditions: at 1 µM; remark: listed apart in the source
[6] = target: T1, Tyrosine-protein kinase Mer (Homo sapiens) (UniProt Q12866); conditions: at 0.1 µM
T1 sequence (whole entry): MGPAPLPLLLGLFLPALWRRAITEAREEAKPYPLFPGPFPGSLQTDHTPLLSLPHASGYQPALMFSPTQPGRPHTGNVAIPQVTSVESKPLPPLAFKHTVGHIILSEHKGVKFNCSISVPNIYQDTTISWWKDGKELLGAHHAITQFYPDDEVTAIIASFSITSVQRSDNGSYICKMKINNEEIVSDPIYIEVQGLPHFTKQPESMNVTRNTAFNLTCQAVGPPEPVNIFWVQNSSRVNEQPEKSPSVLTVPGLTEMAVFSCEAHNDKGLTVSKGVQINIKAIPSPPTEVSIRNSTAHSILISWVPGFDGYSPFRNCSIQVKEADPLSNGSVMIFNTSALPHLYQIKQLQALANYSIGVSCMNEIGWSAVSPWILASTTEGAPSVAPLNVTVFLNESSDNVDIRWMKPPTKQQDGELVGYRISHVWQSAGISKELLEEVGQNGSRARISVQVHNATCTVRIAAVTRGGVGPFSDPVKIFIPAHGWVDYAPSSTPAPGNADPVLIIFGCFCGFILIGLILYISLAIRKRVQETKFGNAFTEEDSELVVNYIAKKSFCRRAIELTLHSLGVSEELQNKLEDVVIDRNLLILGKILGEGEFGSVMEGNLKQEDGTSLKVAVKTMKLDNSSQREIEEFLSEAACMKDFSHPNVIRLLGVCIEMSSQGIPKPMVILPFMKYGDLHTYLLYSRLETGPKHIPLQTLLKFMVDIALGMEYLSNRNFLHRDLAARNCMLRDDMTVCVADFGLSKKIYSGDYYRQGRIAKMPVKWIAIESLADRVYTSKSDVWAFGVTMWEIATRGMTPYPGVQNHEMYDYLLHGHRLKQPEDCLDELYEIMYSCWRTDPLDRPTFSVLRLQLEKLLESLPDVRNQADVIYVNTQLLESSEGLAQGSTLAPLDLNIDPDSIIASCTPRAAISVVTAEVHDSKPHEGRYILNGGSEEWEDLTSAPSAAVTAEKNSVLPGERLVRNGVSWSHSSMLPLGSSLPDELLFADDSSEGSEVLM

[7] = target: T1, Tyrosine-protein kinase Mer (Homo sapiens); conditions: at 1 µM
[8] = target: Hepatocyte growth factor receptor (Homo sapiens) (UniProt P08581); conditions: at 0.1 µM
[9] = target: Hepatocyte growth factor receptor (Homo sapiens) (UniProt P08581); conditions: at 1 µM
[10] = target: T2, Muscle, skeletal receptor tyrosine-protein kinase (Homo sapiens) (UniProt O15146); conditions: at 0.1 µM
T2 sequence (whole entry): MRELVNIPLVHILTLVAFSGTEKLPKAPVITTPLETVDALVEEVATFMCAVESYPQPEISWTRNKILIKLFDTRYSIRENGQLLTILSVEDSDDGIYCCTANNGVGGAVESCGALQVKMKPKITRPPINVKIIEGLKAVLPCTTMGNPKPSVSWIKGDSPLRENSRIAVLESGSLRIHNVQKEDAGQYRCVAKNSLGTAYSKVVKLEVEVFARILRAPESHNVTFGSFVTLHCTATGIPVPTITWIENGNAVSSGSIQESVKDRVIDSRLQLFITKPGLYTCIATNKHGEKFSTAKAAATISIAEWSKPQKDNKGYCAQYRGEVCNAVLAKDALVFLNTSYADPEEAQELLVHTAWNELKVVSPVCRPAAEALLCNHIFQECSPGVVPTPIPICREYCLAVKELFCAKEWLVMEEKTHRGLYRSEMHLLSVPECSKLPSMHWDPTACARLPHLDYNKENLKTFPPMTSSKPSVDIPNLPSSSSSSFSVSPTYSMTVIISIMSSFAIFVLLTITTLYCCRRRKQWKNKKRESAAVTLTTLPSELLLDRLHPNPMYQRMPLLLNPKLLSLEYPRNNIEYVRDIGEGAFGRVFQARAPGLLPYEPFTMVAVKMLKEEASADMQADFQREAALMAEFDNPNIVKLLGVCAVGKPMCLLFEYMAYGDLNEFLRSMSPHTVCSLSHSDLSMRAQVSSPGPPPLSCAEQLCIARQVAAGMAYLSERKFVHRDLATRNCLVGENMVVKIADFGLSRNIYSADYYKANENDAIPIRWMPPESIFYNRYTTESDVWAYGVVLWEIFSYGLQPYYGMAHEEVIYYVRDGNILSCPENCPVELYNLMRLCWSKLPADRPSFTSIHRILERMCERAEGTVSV

[11] = target: T2, Muscle, skeletal receptor tyrosine-protein kinase (Homo sapiens); conditions: at 1 µM
[12] = target: Platelet-derived growth factor receptor alpha (Homo sapiens) (UniProt P16234); conditions: at 0.1 µM
[13] = target: Platelet-derived growth factor receptor alpha (Homo sapiens) (UniProt P16234); conditions: at 1 µM
[14] = tested on: Platelet-derived growth factor receptor alpha (Homo sapiens), P16234 [D842V]; conditions: at 0.1 µM
[15] = tested on: Platelet-derived growth factor receptor alpha (Homo sapiens), P16234 [D842V]; conditions: at 1 µM
[16] = tested on: Platelet-derived growth factor receptor alpha (Homo sapiens), P16234 [T674I]; conditions: at 0.1 µM
[17] = tested on: Platelet-derived growth factor receptor alpha (Homo sapiens), P16234 [T674I]; conditions: at 1 µM
[18] = tested on: Platelet-derived growth factor receptor alpha (Homo sapiens), P16234 [V561D]; conditions: at 0.1 µM
[19] = tested on: Platelet-derived growth factor receptor alpha (Homo sapiens), P16234 [V561D]; conditions: at 1 µM
[20] = target: Platelet-derived growth factor receptor beta (Homo sapiens) (UniProt P09619); conditions: at 0.1 µM;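 note: reported value is the mean percent inhibition of the kinase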
Sequence of Platelet-derived growth factor receptor beta (Homo sapiens) (P09619 whole entry): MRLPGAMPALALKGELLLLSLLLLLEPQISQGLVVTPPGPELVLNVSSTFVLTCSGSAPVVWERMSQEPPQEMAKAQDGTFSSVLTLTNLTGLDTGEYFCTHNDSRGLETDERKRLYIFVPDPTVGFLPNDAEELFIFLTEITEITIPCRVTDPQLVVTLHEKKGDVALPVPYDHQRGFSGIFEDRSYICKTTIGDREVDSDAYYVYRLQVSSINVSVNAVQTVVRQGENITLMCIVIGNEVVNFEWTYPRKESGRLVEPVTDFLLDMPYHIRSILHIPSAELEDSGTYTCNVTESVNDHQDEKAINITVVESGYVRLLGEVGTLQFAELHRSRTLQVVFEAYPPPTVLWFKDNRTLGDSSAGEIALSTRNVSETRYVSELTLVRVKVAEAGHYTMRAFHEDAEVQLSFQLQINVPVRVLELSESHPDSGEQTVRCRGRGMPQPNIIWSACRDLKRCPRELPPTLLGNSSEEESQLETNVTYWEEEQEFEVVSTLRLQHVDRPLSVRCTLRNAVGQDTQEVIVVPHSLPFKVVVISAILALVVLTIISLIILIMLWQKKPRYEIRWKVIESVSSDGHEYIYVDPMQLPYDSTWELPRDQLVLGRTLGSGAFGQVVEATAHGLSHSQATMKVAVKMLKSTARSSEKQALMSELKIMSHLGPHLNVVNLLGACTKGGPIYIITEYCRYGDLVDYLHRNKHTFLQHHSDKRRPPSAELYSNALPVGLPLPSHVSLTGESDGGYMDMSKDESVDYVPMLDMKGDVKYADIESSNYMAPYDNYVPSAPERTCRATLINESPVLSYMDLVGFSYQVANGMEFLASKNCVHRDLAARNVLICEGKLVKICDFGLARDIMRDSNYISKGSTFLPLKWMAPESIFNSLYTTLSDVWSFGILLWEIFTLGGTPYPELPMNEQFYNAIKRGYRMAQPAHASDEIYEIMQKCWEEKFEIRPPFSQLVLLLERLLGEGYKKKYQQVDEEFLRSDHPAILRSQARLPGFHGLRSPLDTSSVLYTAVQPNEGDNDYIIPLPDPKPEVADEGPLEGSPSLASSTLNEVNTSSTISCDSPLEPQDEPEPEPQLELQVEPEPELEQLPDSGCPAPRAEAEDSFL

Sequence of Hepatocyte growth factor receptor (Homo sapiens) (P08581 whole entry): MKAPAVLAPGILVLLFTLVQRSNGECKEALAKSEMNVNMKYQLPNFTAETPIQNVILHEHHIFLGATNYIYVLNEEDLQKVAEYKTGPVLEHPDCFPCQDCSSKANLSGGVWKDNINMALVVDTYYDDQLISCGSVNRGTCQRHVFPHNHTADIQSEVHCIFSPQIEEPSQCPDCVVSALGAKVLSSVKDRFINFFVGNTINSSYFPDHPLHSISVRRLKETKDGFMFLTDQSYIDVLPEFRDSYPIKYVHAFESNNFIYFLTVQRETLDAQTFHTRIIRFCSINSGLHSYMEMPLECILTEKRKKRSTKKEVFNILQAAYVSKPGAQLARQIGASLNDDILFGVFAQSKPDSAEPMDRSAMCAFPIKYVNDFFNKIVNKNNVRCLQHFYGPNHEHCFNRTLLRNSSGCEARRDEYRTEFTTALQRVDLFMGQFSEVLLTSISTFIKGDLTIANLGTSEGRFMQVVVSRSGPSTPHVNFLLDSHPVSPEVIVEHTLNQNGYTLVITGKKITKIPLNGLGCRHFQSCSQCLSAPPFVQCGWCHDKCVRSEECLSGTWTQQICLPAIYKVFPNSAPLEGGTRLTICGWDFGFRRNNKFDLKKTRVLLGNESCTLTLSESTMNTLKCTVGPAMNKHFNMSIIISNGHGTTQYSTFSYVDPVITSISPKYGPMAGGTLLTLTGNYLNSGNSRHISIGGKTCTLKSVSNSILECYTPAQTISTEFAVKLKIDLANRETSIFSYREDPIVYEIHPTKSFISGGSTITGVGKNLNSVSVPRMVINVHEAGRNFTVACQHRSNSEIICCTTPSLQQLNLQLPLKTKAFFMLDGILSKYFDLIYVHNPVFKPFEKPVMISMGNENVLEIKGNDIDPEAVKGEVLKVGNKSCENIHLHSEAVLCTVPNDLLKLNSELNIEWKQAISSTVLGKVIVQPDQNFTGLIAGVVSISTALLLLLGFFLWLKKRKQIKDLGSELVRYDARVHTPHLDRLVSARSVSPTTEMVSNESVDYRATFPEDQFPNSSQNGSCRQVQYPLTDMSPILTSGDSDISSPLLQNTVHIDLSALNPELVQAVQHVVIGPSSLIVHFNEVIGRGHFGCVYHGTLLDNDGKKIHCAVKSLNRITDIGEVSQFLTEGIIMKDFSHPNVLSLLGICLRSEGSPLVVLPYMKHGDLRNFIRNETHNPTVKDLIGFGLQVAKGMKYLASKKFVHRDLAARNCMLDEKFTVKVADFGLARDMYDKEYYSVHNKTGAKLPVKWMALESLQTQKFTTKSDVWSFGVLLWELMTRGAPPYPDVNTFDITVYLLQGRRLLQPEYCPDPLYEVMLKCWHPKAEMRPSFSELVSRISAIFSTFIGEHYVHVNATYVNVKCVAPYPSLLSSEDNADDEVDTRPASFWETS
Sequence of Platelet-derived growth factor receptor alpha (Homo sapiens), P16234 [T674I] (P16234 whole entry T674I): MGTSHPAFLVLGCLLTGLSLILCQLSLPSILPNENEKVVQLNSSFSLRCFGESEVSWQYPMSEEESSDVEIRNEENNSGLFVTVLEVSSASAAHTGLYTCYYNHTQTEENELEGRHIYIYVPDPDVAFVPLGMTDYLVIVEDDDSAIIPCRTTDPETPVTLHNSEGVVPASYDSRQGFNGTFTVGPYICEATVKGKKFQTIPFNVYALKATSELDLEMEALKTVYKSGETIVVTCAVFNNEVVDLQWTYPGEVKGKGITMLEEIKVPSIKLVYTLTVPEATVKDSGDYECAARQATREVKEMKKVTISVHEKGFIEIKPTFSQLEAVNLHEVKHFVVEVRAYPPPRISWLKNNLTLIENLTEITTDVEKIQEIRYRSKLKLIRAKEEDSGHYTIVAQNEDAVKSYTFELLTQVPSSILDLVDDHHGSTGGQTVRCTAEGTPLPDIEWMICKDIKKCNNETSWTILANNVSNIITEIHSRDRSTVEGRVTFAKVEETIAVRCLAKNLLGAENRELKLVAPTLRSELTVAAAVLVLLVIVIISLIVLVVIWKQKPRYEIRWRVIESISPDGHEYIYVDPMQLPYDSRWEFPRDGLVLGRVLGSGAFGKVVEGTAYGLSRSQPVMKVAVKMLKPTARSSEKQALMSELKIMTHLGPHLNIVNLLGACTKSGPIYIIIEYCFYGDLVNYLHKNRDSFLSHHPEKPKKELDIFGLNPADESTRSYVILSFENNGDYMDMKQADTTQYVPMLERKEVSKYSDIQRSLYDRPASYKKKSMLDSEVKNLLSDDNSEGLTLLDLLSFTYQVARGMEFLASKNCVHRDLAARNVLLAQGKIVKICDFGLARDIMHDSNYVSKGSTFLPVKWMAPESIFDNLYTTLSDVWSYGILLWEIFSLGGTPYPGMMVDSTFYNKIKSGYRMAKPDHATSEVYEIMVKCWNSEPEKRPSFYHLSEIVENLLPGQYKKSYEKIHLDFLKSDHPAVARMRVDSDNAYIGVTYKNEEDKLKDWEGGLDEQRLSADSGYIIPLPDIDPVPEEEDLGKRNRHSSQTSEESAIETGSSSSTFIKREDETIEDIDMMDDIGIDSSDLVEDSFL
Sequence of Platelet-derived growth factor receptor alpha (Homo sapiens) (P16234 whole entry): as the sequence (P16234 whole entry T674I) above, with I674T counted along it

Compound	inhibition [1]	inhibition [2]	inhibition [3]	inhibition [4]	inhibition [5]	inhibition [6]	inhibition [7]	inhibition [8]	inhibition [9]	inhibition [10]	inhibition [11]	inhibition [12]	inhibition [13]	inhibition [14]	inhibition [15]	inhibition [16]	inhibition [17]	inhibition [18]	inhibition [19]	inhibition [20]
NS(=O)(=O)c1ccc(N/N=C2\C(=O)Nc3ccc(Cl)cc32)cc1	4.81%	4.69%	8.22%	1.56%	6.78%	1.61%	1.21%	7.96%	7.49%	4.35%	12.6%	13.1%	40.6%	4.17%	13.1%	11.4%	62.9%	17.2%	47%	11.1%
CCCN1CCCC(c2ccc(Nc3nc(Nc4cc(F)ccc4C(N)=O)c4cc[nH]c4n3)c(OC)c2)C1 (centres undefined)	95.5%	7.48%	7.83%	3.89%	4.64%	3.05%	14.1%	2.96%	20.6%	3.6%	12.2%	10.1%	38.3%	8.12%	39.9%	5.49%	8.24%	6.86%	33.1%	6.16%
Cc1cc(O)cc(C)c1/C=C/c1cncc(C(=O)N(C)C)c1	3.38%	4.08%	7.54%	3.61%	6.35%	1.7%	8.23%	1.87%	10.9%	8.6%	8.5%	11.8%	13.3%	3.51%	3.16%	8.15%	1.18%	1.47%	5.39%	5.76%
FC(F)(F)c1ccc(-c2nn3ncccc3c2-c2ccnc(Nc3ccc4c(c3)OCCO4)n2)cc1	3.42%	6.84%	37.1%	4.96%	30.8%	7.37%	8.55%	5.94%	12.1%	7.57%	15%	9.5%	19.5%	1.06%	5.73%		5.8%	6.7%	11.7%	9.78%
Cc1ccc(Nc2ccnc(Nc3cccc(C(N)=O)c3)n2)cc1O	15.9%	61.2%	90.5%	56.5%	88.8%	1.3%	11.7%	5.11%	6.87%	5.89%	26.7%	48.1%	82.3%	48.4%	88.5%	6.94%	26.3%	46.3%	87.2%	54.7%
NC(=O)c1sc(-n2cnc3ccccc32)cc1OCc1ccccc1Br	6.11%	4.01%	6.01%	1.96%	3.34%	1.26%	2.98%	3.2%	6.5%	3.93%	7.28%	6.48%	15.4%	4.15%	6.85%	2.52%	5.25%	5.2%	9.55%	4.3%
CCOc1nccc2c1nc(-c1nonc1N)n2CC	2.99%	3.8%	6.05%	2.33%	4.84%	3.54%	6.08%	4.49%	11.2%	3.26%	8.7%	11.7%	19.1%	1.89%	6.37%	10.8%	9.83%	6.37%	5.39%	7.89%
NS(=O)(=O)c1ccc(NC=C2C(=O)Nc3ccc4ncsc4c32)cc1	17.3%	11.5%	47.1%	7.96%	40.9%	3.9%	16.3%	18.8%	62.2%	23.7%	73%	69.8%	91.4%	75.9%	95%	29.3%	90%	68%	94.9%	73.2%
CC(C)c1ccc(Nc2nccc(-c3cnn4ncccc34)n2)cc1	10.6%	4.07%	7.45%	2.28%	4.7%	1.42%	7.98%	4.89%	13.5%	3.14%	8.57%	13%	43.5%	6.98%	43%	12.4%	63.6%	18.9%	55.2%	9.63%
COc1cc2ncnc(Nc3ccc4c(cnn4Cc4ccccc4)c3)c2cc1OC	2.45%	10.4%	46.1%	7.01%	40.7%	7%	45.5%	2.31%	4.07%	3.2%	2.89%	9.97%	36.9%	4%	7.42%	4.73%	17%	6.36%	23.3%	3.39%
COc1cc(/C=N/Nc2ncnc3c2cnn3C(C)C)ccc1O	3.76%	15.2%	58.5%	11.2%	52.7%	3.4%	20.7%	4.44%	5.86%	11.6%	53.2%	17.4%	64.7%	13.3%	61.1%	3.82%	4.12%	12.3%	54.8%	8.52%
